Source: PubChem (National Center for Advancing Translational Sciences (NCATS))
NPR1 antag – blocks ANP-stimulated signaling of human Npr1 receptor | HEK293 hNpr1 GloSensor cGMP, ANP-stimulated luminescence | P16066 | Potency, µM (highest dose often 46.3 µM), for the others: at the top dose activity change, negative = inhibition, actives largely listed as inhibitors | actives 1.6% (n = 76,000); calls by dose curve; note: % is set by controls: 0 for no effect and ±100 for the full control effect; nearly all actives have a fitted effect of over 60% in size
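HEK293 cells stably expressing human Npr1 and cGMP GloSensor pGS-40F, loaded 2 h with 2% GloSensor reagent, given compound 30 min at room temperature. Luminescence read before and 20 min after 0.1 nM hNppA.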
3T3 cytotox – NIH 3T3 cell cytotoxicity | NIH 3T3 viability, CellTiter-Glo ATP luminescence, 48-72 h | AID 1345082 | actives 4.3% (n = 94,000) | Potency, µM (highest dose often 96.7 µM), inactives show at the top dose activity change, negative = cytotoxicity, hits mostly inhibitors; note: % is set by controls: 0 for no effect and ±100 for the full control effect; nearly all actives have a fitted effect of over 55% in size
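Mouse fibroblast NIH 3T3 cells, 400 per well, received compound via pintool and were incubated for 48 or 72 hr prior to CellTiter-Glo ATP luminescence measurement.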
Luciferase inh – blocks purified firefly luciferase enzyme activity; Potency, µM (top dose mostly 115 µM), usual class: inhibitors; AID 1347043; actives 2.5% (n = 76,000); P08659; purified P. pyralis luciferase, luminescence, biochemical; note: % is set by controls: 0 for no effect and ±100 for the full control effect; nearly all actives have a fitted effect of over 65% in size
Target sequence (P08659 whole entry, looked up): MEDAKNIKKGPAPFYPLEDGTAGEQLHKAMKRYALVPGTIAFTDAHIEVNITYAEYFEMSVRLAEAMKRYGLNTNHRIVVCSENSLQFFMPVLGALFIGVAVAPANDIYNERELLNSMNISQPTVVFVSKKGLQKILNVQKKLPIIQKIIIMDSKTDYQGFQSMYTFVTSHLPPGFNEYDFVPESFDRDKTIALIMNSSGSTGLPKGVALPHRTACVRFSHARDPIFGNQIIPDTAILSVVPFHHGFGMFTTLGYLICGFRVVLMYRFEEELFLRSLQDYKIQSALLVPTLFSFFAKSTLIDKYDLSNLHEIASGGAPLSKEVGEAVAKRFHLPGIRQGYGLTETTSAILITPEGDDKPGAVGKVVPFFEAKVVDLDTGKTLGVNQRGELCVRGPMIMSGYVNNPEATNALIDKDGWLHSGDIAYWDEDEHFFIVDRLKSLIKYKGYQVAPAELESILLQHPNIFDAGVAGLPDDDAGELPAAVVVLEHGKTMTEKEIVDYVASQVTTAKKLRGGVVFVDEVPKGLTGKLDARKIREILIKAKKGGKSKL
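Luminescence read by CCD imaging after purified firefly luciferase (10nM final) was added to substrate buffer holding 10uM D-luciferin and 10uM ATP, pH 7.5, pre-dosed with compound.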
GPT2 inhibitor – inhibitors of human GPT2 alanine aminotransferase | actives 0.25% (n = 100,000) | Recombinant GPT2, coupled pyruvate oxidase/HRP Amplex Red fluorescence | Potency, µM (doses to about 57.7 µM), for the others: at the highest dose activity change, negative = inhibition, actives largely listed as inhibitors | Q8TD30; note: % is set by controls: 0 for no effect and ±100 for the full control effect; nearly all actives have a fitted effect of over 60% in size
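GPT2 10ng/uL, a-KG 250uM, L-Ala 2mM, HEPES pH7.5 + 0.0001% Tween; 30 min RT. Then Amplex mix (PO/HRP/ThPP), 30 min RT dark, fluorescence. AOA 50uM used as positive control.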
HEK cytotox – kills HEK 293 cells. HEK 293 viability, ATP luminescence (CellTiter-Glo), 48-72 h. Potency, µM (titrated, usually from 115 µM), without a hit: at the top dose activity change, negative = cytotoxicity, hits mostly inhibitors. actives 6.6% (n = 94,000). AID 1345083; note: % is set by controls: 0 for no effect and ±100 for the full control effect; nearly all actives have a fitted effect of over 60% in size
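Pintool-delivered compounds were incubated with HEK 293 cells (250 cells/well) at 37 degree Celsius for 48 or 72 hr. ATP-dependent luminescence (CellTiter-Glo) then reported remaining viable cells.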
Npr1 antag conf – confirmation of human Npr1 natriuretic peptide receptor antagonists. shares compounds with NPR1 antag. HEK293 hNpr1 cGMP GloSensor luminescence, ANP-stimulated. Potency, µM (titrated, usually from 57.6 µM), inactives show at the top dose activity change, negative = inhibition, most hits filed as inhibitors. actives 76% (n = 1,400). AID 1347044; calls by dose curve; note: nearly all actives have a fitted effect of over 70% in size
Npr2 selectivity – selectivity test of Npr1 antagonists against human Npr2 | shares compounds with NPR1 antag | HEK293 hNpr2 GloSensor cGMP luminescence, CNP-stimulated | Potency, µM (top dose mostly 57.6 µM), for inactives: at the highest dose activity change, negative = inhibition, actives largely listed as inhibitors | actives 67% (n = 1,400) | AID 1347046; calls by dose curve; note: nearly all actives have a fitted effect of over 70% in size
FLuc counter – FLuc enzyme inhibition, Npr1 counter-screen; shares compounds with NPR1 antag; purified FLuc enzyme, luminescence, Km substrate; Potency, µM (top dose mostly 57.6 µM), for inactives: at the top dose activity change, negative = inhibition, usual class: inhibitors; actives 0.7% (n = 1,400); AID 1347047; note: 0% is about no effect
GloSensor ctrl – reduces cGMP signal in GloSensor control cells. shares compounds with NPR1 antag. HEK293 GloSensor cGMP, SNP-stimulated, luminescence. Potency, µM (doses to about 57.6 µM), for inactives: at the top dose activity change, negative = inhibition, most hits filed as inhibitors. actives 69% (n = 1,400). AID 1347051; calls by dose curve; note: % is set by controls: 0 for no effect and ±100 for the full control effect; nearly all actives have a fitted effect of over 70% in size
The depositor's hits bear a star; i = inactive; ? = inconclusive; nt = no result shown; [ ] = dose if it differs, or a comment. The list is not random: actives were taken first. Their share in the collection is about 10%. Unless noted, calls come from the whole dose curve; as a rule, active = well fitted curve in the direction sought with a large enough effect; inconclusive = small, poorly fitted or top-dose-only effect, or another doubt; inactive = no such curve, though single readings can be large; an effect the other way counts as inactive or inconclusive. Potency is the fitted concentration of half-maximal effect.

SMILES	NPR1 antag	3T3 cytotox	Luciferase inh	GPT2 inhibitor	HEK cytotox	Npr1 antag conf	Npr2 selectivity	FLuc counter	GloSensor ctrl
CC(C)c1ccc(CN2CCc3ncc(C(=O)NCc4ccccc4)n3CC2)cc1	28µM*	?	i	-12%[88.5 µM]	28µM*	25µM*	31µM*	-2%[86.2 µM]	22µM*
COc1ccc(-c2noc(CC3CCN(C(=O)c4ccc5c(c4)OCO5)CC3)n2)cc1	2.8µM*	?	i	0%	?	5.4µM*	6.1µM*	1%	4.8µM*
Cc1nn2c(c1-c1ccccc1OCc1ccccc1)N(Cc1ccc(C(=O)O)s1)CCC2	6.3µM*	32µM*	i	-20%	35µM*	5.4µM*	7.7µM*	-9%	6.1µM*
COc1ccc(NC(=O)c2cccc3c2CCN3C(=O)Nc2ccc(F)cc2)cc1	2%	-12%	?	i	?	nt	nt	nt	nt
COc1cccc(S(=O)(=O)N2CCC3(CC2)CC(N(C)Cc2ccccc2)CCO3)c1 (centres undefined)	?	?	i	i	?	?	?	3%	?
O=C(CC1CCCC1)N1CCC(Cc2nc(-c3ccc(F)cc3)no2)CC1	2.2µM*	?	i	i	?	2.2µM*	3.1µM*	3%	3.1µM*
CS(=O)(=O)N1CC2(CCN(CC3CC3)CC2)Cc2ccccc21	nt	3%	nt	1%	-5%	nt	nt	nt	nt
Cc1cc(C(F)(F)F)nn1CCNC(=O)c1csc(-c2cccs2)n1	-11%	-29%	i	-18%	?	nt	nt	nt	nt
Cc1ccc(NC(=O)Cn2c(N3CCC(C)CC3)nc(C)cc2=O)cc1	?	?	i	-20%	?	nt	nt	nt	nt
CC(C)S(=O)(=O)N1CC(Oc2ccc(-c3noc(-c4cccnc4)n3)cc2)C1	1.4µM*	-24%	i	-11%	?	22µM*	?	-14%	22µM*
Cc1nn2c(c1-c1ccccc1OCc1ccccc1)N(C(=O)CCc1cccnc1)CCC2	?	?	i	-7%	?	?	?	4%	-2%
C#CCNC(=O)[C@H]1O[C@H](CCN2CCN(c3ccccc3)CC2)CC[C@@H]1O	9%[70.6 µM]	i	i	-6%[88.5 µM]	-4%[172 µM]	nt	nt	nt	nt
O=C(NCCN1CCOCC1)c1c[nH]c2ncccc12	12%[70.6 µM]	-9%[138 µM]	i	-4%[88.5 µM]	-3%[172 µM]	nt	nt	nt	nt
CN1C[C@@H](NC(=O)CC(C)(C)C)C[C@H]1c1nc(-c2ccc3c(c2)OCO3)no1	25µM*	?	i	-8%[88.5 µM]	?	?	?	-3%[86.2 µM]	40µM*
COc1ccc(-c2nc(C(C)C)nc3c2CN([S+](=O)([O-])c2ccccc2)CC3)cc1	1%	-23%	i	i	-20%	nt	nt	nt	nt
C=CCN1CC(COc2ccccc2)Oc2nc(C)ccc2C1=O (centres undefined)	nt	?	nt	i	-15%[57.5 µM]	nt	nt	nt	nt
COc1ccc(C2(C(=O)N3CCC(Cc4nc(-c5ccccc5)no4)CC3)CC2)cc1	7.9µM*	?	i	i	?	7.7µM*	9.7µM*	0%	9.7µM*
